Key:
Test in all cases: DAPPL (digital affinity profiling via proximity ligation, sequencing); 10 mM Tris-HCl pH 7.5, 50 mM NaCl, 1 mM DTT, 4% glycerol, room temperature, 30 min; GST-TFs on glutathione beads, 16-mer random dsDNA library, 0.1% formaldehyde crosslink after washing; high values mean tight binding
[1] = biological target: T1, FLI1 (Homo sapiens, UniProt Q01543 1-452); details: protein: recombinant; tags: N-terminal GST; dsDNA, one strand shown
T1 sequence: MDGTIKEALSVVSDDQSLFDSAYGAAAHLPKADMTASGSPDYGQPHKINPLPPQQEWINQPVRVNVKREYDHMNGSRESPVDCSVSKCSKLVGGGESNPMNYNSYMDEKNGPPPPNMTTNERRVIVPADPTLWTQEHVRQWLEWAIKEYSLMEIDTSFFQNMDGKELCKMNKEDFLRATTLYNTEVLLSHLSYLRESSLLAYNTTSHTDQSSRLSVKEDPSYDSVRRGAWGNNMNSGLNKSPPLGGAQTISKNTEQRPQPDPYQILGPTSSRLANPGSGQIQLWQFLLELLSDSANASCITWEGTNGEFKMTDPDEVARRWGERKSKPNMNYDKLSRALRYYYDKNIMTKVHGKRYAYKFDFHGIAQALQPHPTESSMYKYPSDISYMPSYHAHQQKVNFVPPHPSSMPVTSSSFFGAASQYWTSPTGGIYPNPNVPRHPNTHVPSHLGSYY
Method in brief: (§1)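 Pools were built from human transcription factors expressed in yeast as GST fusions, captured on glutathione beads and DNA-barcoded, along with a tag-only sample. Incubation with 200 nmole of a 16-mer random double-stranded DNA library lasted 30 min at room temperature in Tris/NaCl/DTT/glycerol buffer, and was followed by washing, 0.1% formaldehyde crosslinking, proximity ligation, PCR amplification and Illumina NextSeq500 sequencing. Binding signal is the quotient of each hexamer's read frequency for a factor and its frequency for the tag-only sample.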

[2] = biological target: T2, ELK1 (Homo sapiens, UniProt P19419 1-428); details: protein: recombinant; tags: N-terminal GST; dsDNA, one strand shown
T2 sequence: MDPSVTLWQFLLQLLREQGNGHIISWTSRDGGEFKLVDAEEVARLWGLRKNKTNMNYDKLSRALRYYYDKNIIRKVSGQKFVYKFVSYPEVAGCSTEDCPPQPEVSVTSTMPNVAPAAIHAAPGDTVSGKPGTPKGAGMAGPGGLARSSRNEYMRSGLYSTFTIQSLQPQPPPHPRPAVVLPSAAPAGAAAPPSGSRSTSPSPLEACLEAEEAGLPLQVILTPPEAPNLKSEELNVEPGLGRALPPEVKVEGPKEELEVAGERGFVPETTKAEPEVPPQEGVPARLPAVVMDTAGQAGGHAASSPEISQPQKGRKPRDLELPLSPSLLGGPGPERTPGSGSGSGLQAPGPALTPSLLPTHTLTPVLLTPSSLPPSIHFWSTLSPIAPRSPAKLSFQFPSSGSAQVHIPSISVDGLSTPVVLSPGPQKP
Method in brief: as §1

[3] = biological target: T3, GABPA (Homo sapiens, UniProt Q06546 1-454); details: protein: recombinant; tags: N-terminal GST; dsDNA, one strand shown
T3 sequence: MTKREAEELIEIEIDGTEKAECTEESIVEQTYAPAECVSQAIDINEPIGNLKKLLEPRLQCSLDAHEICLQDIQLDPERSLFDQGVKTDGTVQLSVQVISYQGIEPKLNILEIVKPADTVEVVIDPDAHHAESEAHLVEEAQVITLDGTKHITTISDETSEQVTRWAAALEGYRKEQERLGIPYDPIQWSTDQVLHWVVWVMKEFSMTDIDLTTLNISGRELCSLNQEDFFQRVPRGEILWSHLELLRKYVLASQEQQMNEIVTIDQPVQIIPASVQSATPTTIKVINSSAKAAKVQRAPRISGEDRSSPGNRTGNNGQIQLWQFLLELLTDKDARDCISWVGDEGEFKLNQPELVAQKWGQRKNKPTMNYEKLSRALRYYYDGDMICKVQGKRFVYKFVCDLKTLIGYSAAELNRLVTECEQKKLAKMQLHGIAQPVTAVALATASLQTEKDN
Method in brief: as §1

[4] = biological target: T4, ERG (Homo sapiens, UniProt P11308 1-479); details: protein: recombinant; tags: N-terminal GST; dsDNA, one strand shown
T4 sequence: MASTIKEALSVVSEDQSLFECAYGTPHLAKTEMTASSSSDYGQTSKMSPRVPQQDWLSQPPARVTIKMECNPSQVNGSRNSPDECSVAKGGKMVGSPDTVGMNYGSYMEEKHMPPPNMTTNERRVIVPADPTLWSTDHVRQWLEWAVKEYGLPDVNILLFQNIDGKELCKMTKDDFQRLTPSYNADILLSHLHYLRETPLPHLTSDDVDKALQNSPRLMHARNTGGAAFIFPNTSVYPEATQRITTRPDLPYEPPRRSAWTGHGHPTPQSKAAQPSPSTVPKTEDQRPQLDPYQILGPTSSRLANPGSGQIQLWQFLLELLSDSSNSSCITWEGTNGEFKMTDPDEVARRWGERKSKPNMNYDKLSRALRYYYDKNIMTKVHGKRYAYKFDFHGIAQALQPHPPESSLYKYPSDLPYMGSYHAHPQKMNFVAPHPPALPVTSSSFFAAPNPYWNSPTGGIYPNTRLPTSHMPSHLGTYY
Method in brief: as §1

[5] = biological target: ELF1 (Homo sapiens, UniProt P32519 1-619); details: protein: recombinant; tags: N-terminal GST; dsDNA, one strand shown
Chain of ELF1 (P32519 whole entry): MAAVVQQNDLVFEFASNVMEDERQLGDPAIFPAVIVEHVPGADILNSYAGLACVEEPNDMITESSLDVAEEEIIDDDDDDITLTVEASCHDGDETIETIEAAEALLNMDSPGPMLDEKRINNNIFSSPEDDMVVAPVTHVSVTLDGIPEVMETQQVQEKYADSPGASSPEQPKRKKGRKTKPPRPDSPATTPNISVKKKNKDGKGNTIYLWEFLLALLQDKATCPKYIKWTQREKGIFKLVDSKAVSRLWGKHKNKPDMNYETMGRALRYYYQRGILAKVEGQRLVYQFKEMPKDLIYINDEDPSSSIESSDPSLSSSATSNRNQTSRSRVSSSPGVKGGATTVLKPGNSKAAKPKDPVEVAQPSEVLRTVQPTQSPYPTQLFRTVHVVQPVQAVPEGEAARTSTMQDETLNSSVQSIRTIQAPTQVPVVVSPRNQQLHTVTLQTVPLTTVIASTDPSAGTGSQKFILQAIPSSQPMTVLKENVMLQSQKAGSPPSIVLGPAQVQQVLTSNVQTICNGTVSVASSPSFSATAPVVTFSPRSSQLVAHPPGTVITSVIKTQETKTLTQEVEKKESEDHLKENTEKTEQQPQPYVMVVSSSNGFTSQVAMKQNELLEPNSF
Method in brief: as §1

[6] = biological target: T5, EHF (Homo sapiens, UniProt Q9NZC4 1-300); details: protein: recombinant; tags: N-terminal GST; dsDNA, one strand shown
T5 sequence: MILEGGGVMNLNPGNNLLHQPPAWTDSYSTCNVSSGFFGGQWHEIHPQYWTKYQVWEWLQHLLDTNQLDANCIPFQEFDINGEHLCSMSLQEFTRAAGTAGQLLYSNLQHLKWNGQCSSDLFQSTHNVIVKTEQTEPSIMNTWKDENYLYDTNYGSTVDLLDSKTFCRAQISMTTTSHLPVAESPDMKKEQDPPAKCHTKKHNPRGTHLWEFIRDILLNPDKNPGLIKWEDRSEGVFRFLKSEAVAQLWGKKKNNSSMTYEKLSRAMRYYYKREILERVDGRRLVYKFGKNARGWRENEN
Method in brief: as §1

[7] = biological target: SPI1 (Homo sapiens, UniProt P17947 1-270); details: protein: recombinant; tags: N-terminal GST; dsDNA, one strand shown
Method in brief: as §1

[8] = biological target: SPIB (Homo sapiens, UniProt Q01892 1-262); details: protein: recombinant; tags: N-terminal GST; dsDNA, one strand shown
Chain of SPIB (Q01892 whole entry): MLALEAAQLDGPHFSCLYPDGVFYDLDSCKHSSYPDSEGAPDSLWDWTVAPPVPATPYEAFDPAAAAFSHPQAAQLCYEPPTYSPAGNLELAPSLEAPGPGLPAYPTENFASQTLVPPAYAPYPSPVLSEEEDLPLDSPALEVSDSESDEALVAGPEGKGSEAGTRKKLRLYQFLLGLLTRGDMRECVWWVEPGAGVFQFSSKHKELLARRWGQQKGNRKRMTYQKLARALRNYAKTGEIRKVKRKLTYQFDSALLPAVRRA
Method in brief: as §1

[9] = biological target: T6, ELK3 (Homo sapiens, UniProt P41970 1-407); details: protein: recombinant; tags: N-terminal GST; dsDNA, one strand shown
T6 sequence: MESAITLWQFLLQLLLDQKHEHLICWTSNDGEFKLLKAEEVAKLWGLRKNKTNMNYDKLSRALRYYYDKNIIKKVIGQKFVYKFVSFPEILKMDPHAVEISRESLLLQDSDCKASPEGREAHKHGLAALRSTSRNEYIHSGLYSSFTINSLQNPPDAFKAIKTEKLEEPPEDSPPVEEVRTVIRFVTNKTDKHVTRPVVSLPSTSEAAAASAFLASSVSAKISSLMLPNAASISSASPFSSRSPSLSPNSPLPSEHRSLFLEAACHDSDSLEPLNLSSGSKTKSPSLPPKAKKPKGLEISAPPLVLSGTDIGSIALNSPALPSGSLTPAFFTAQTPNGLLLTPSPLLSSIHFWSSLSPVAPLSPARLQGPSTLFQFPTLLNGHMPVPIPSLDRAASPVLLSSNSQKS
Method in brief: as §1

[10] = biological target: T7, FEV (Homo sapiens, UniProt Q99581 1-238); details: protein: recombinant; tags: N-terminal GST; dsDNA, one strand shown
T7 sequence: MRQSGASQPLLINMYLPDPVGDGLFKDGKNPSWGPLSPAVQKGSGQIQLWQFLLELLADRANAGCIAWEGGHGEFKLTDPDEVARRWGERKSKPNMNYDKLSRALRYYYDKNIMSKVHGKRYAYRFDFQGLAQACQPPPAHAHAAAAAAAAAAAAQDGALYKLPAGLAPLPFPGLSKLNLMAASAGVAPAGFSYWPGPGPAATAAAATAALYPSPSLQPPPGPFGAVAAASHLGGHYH
Method in brief: as §1

[11] = biological target: ETV5 (Homo sapiens, UniProt P41161 1-510); details: protein: recombinant; tags: N-terminal GST; dsDNA, one strand shown
Chain of ETV5 (P41161 whole entry): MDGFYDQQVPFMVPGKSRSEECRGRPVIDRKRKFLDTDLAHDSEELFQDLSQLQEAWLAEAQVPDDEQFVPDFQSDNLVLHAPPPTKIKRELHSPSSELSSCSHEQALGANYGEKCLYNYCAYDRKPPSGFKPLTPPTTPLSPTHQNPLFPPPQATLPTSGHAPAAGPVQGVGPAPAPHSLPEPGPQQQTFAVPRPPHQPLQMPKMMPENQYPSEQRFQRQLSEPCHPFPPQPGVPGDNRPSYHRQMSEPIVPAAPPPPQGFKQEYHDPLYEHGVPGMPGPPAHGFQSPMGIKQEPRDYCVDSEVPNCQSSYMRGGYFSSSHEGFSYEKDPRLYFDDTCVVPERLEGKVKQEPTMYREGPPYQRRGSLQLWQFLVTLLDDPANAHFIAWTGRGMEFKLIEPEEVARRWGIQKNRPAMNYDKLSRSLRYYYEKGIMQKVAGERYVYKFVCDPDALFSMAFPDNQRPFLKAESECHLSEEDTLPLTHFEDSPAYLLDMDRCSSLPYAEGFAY
Method in brief: as §1

[12] = biological target: HSF1 (Homo sapiens, UniProt Q00613 1-529); details: protein: recombinant; tags: N-terminal GST; chain copies: 3; dsDNA, one strand shown
Chain of HSF1 (Q00613 whole entry): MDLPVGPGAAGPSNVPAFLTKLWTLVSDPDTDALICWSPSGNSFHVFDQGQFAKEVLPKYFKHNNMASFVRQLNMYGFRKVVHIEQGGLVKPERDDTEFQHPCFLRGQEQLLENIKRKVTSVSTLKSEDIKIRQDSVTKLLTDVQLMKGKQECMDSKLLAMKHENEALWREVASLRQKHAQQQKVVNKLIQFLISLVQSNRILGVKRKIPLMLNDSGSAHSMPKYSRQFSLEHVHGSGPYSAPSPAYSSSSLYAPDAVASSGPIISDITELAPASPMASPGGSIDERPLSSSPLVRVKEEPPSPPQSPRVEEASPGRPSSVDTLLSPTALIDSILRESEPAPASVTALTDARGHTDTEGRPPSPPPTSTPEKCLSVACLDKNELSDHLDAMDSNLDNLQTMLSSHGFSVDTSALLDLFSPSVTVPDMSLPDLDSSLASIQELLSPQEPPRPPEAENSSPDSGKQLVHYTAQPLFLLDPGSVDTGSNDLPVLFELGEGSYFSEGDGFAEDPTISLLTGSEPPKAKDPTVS
Method in brief: as §1

[13] = biological target: T8, SPIC (Homo sapiens, UniProt Q8N5J4 1-248); details: protein: recombinant; tags: N-terminal GST; dsDNA, one strand shown
T8 sequence: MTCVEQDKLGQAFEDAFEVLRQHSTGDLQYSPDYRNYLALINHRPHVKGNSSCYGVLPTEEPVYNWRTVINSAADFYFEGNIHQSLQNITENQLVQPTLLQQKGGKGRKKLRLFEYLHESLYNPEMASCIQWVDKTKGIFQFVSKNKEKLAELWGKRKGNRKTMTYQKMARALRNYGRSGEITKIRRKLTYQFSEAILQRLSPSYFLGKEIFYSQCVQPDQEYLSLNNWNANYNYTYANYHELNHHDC
Method in brief: as §1

[14] = biological target: ELF4 (Homo sapiens, UniProt Q99607 1-663); details: protein: recombinant; tags: N-terminal GST; dsDNA, one strand shown
Chain of ELF4 (Q99607 whole entry): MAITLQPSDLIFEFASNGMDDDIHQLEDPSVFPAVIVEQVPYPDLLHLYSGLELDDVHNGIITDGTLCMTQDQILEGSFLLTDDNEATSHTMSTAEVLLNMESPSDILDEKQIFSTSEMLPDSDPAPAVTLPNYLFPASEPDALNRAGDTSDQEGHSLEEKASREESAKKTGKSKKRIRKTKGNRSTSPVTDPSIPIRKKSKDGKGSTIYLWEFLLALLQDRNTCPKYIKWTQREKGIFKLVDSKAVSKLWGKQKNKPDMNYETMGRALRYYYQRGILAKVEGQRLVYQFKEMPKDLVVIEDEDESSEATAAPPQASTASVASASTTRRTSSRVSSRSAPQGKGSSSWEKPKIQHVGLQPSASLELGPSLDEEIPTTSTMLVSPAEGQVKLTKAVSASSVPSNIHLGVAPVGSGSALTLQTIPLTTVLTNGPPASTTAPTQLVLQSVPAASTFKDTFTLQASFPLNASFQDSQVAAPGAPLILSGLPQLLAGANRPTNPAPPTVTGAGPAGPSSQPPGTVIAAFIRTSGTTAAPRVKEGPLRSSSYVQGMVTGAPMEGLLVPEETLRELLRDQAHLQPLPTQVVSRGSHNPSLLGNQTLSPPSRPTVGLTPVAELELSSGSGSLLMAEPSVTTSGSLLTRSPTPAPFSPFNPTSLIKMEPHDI
Method in brief: as §1

[15] = biological target: T9, ELK4 (Homo sapiens, UniProt P28324-2 1-405); details: protein: recombinant; tags: N-terminal GST; dsDNA, one strand shown
T9 sequence: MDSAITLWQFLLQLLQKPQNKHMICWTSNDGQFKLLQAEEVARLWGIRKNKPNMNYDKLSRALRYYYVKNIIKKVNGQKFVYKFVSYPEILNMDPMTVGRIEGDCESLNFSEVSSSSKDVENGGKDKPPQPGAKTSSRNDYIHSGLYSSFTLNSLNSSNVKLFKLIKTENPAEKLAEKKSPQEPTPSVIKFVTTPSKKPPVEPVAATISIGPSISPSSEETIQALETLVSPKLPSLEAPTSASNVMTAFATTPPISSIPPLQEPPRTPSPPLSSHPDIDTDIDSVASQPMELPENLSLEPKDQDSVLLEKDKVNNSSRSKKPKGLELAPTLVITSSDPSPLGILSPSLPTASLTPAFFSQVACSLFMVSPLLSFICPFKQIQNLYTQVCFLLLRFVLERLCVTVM
Method in brief: as §1

[16] = biological target: T10, ETV2 (Homo sapiens, UniProt O00321 1-342); details: protein: recombinant; tags: N-terminal GST; dsDNA, one strand shown
T10 sequence: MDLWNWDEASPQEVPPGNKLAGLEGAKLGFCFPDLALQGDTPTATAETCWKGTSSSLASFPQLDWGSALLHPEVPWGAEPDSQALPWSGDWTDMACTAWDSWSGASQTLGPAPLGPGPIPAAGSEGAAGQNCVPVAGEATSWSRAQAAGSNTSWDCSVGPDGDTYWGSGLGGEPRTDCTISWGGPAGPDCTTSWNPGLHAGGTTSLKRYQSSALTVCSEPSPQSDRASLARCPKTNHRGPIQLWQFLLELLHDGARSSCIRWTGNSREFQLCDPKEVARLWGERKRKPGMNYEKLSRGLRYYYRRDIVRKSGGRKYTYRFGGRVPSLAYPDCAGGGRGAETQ
Method in brief: as §1

[17] = biological target: T11, ELF3 (Homo sapiens, UniProt P78545 1-371); details: protein: recombinant; tags: N-terminal GST; dsDNA, one strand shown
T11 sequence: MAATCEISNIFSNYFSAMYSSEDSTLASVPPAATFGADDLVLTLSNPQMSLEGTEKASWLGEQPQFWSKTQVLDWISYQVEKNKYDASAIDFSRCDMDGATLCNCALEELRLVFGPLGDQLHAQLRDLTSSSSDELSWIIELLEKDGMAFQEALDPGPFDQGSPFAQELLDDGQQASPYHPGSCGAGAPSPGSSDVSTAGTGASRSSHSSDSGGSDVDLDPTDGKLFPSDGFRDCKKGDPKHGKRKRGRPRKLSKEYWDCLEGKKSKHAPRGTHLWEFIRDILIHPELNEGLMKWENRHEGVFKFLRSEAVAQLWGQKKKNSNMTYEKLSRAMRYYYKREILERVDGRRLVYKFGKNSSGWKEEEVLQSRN
Method in brief: as §1

[18] = biological target: CRX (Homo sapiens, UniProt O43186 1-299); details: protein: recombinant; tags: N-terminal GST; dsDNA, one strand shown
Chain of CRX (O43186 whole entry): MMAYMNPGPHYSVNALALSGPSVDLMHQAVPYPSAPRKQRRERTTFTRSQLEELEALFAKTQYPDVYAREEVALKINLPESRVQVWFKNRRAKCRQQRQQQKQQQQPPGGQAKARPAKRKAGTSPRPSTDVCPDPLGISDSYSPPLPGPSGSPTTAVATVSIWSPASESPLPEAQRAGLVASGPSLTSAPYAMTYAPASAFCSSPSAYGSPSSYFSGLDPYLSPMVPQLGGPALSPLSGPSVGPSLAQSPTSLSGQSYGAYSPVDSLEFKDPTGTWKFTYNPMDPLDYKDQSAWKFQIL
Method in brief: as §1

[19] = biological target: ETV1 (Homo sapiens, UniProt P50549 1-477); details: protein: recombinant; tags: N-terminal GST; dsDNA, one strand shown
Chain of ETV1 (P50549 whole entry): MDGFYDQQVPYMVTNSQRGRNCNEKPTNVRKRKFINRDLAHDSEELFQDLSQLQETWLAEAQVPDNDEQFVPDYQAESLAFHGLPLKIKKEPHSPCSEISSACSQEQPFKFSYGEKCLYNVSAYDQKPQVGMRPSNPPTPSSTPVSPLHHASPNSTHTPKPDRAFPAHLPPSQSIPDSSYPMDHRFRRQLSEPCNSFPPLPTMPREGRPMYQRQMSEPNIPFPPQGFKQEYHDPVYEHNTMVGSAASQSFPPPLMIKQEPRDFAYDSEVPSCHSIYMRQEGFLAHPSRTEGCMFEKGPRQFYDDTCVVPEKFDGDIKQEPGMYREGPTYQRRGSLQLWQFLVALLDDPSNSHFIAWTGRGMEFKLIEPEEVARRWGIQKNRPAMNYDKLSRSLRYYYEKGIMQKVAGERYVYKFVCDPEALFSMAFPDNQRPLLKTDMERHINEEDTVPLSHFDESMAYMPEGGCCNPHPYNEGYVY
Method in brief: as §1

Sequence: TATGCG
- binding signal [1]: 1.5 fold enrichment (6-mer frequency, TF over GST control)
- binding signal [2]: 1.42 fold enrichment (6-mer frequency, TF over GST control)
- binding signal [3]: 1.35 fold enrichment (6-mer frequency, TF over GST control)
- binding signal [4]: 1.31 fold enrichment (6-mer frequency, TF over GST control)
- binding signal [5]: 1.31 fold enrichment (6-mer frequency, TF over GST control)
- binding signal [6]: 1.37 fold enrichment (6-mer frequency, TF over GST control)
- binding signal [7]: 1.32 fold enrichment (6-mer frequency, TF over GST control)
- binding signal [8]: 1.29 fold enrichment (6-mer frequency, TF over GST control)
- binding signal [9]: 1.39 fold enrichment (6-mer frequency, TF over GST control)
- binding signal [10]: 1.26 fold enrichment (6-mer frequency, TF over GST control)
- binding signal [11]: 1.29 fold enrichment (6-mer frequency, TF over GST control)
- binding signal [12]: 1.23 fold enrichment (6-mer frequency, TF over GST control)
- binding signal [13]: 1.63 fold enrichment (6-mer frequency, TF over GST control)
- binding signal [14]: 1.35 fold enrichment (6-mer frequency, TF over GST control)
- binding signal [15]: 1.44 fold enrichment (6-mer frequency, TF over GST control)
- binding signal [16]: 1.45 fold enrichment (6-mer frequency, TF over GST control)
- binding signal [17]: 1.19 fold enrichment (6-mer frequency, TF over GST control)
- binding signal [18]: 1.4 fold enrichment (6-mer frequency, TF over GST control)
- binding signal [19]: 1.35 fold enrichment (6-mer frequency, TF over GST control)
